CatL inh: blocks human cathepsin L protease activity | P07711 | purified cathepsin L, fluorogenic substrate, fluorescence | inhibition, %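 (tested at 10 µM)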 | actives 0.17% (n = 58,000) | AID 460; in the data active = inhibition above about 45%;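 note: 0% = enzyme with no compound and 100% = no enzyme blank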
TNAP act DEA: activates human TNAP at intermediate phosphate acceptor concentration. purified TNAP, CDP-star luminescence, 100 mM DEA, 30 min; active compounds read high; scale: 0 levamisole-inhibited, 1 vehicle-only enzyme. activation factor at 20 µM. 64,000 tested, under 10 active;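 active = activation factor of at least 2 at 20 µM, relative to controls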
Target sequence (P05186 whole entry, looked up): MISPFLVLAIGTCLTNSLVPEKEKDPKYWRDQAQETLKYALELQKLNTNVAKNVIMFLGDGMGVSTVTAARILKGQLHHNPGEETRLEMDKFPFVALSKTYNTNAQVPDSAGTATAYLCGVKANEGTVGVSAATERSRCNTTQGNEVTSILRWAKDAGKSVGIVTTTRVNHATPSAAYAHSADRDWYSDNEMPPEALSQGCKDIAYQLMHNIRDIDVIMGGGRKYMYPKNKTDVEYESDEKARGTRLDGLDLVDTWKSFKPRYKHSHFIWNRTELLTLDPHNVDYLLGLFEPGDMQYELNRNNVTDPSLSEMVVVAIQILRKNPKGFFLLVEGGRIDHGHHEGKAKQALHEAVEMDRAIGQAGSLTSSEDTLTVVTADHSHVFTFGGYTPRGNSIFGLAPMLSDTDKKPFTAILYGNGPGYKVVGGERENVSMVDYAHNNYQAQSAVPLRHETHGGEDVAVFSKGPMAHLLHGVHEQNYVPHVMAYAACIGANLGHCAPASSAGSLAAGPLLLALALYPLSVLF
MMP-13 inhibitor: blocks human MMP13 activity | P45452 | MMP-13 fTHP FRET cleavage, Mca fluorescence | inhibition, % at 4 µM | actives 0.07% (n = 65,000);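 active = inhibition above the mean of compound-free control plate wells plus 3 SD, cut at about 14% in these data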;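 note: 0% = DMSO wells and 100% = wells with reference MMP-13 inhibitor after basal subtraction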
CatB block: inhibitors of human cathepsin B | P07858 | purified cathepsin B, fluorogenic substrate, fluorescence | inhibition, %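 (tested at 10 µM)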 | actives 0.1% (n = 63,000); in the data active = inhibition above about 21%;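 note: 0% = enzyme with no compound and 100% = no enzyme blank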
CatS block: blocks human cathepsin S protease activity. AID 501. actives 0.06% (n = 62,000). inhibition, %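 (tested at 5 µM per compound within 10-compound mixtures)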. recombinant cathepsin S, AMC dipeptide fluorescence, pooled mixtures. P25774; in the data active = inhibition above about 32%, passing the limit was not always enough; inconclusive = no clear call, values can overlap the other calls;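 note: 0% = enzyme without compound and 100% = blank without enzyme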
CatB mix inh: human cathepsin B inhibition by mixtures; Purified cathepsin B, AMC dipeptide fluorescence, compound mixtures; inhibition, %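 (ten-compound pools at 5 µM per compound and 50 µM total)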; actives 0.06% (n = 62,000); in the data active = inhibition above about 22%, passing the limit was not always enough; inconclusive = no clear call, values can overlap the other calls;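 note: 0% = enzyme without compound and 100% = no enzyme blank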
Active calls of the source: *; u = inconclusive; x = no result shown. The list is not random: actives were taken first. Their share in the collection is about 0.37%.

SMILES | CatL inh | TNAP act DEA | MMP-13 inhibitor | CatB block | CatS block | CatB mix inh
COc1cc(Cn2c(-c3nonc3N)nc3ccccc32)ccc1C | 23.3 | 0.9 | -8.5 | 49.5* | 3.1 | 30.3
O=C(NCCCn1ccnc1)C(Cc1ccccc1)N1C(=O)c2ccccc2C1=O (stereo unspecified) | x | 0.9 | 3.6 | x | x | x
Nc1nonc1-c1nc2ccccc2n1CC(=O)N1CCN(c2ccc(F)cc2)CC1 | x | 1 | 3.6 | 36.9* | 4.0 | 9.9
Cc1oc(-c2ccc(Cl)cc2)nc1CN1CCC(C(=O)N2CCN(c3ccccn3)CC2)CC1 | x | 0.9 | -15.6 | 2.3 | 16.5 | 0.4
COc1ccc(Cl)c(Cn2c(NCCCO)nc3c2c(=O)n(C)c(=O)n3C)c1 | 56.8* | 0.9 | -1.1 | 0.9 | 4.8 | 0.6
Cc1ccc(Cn2c(-c3nonc3N)nc3ccccc32)cc1 | 22.3 | 1 | -0.3 | 21.8* | -12.9 | -1.2
COc1ccccc1NC(=O)CCC(=O)O | 22.3 | 0.9 | 0.3 | 33.2* | x | 53.1
O=C(C(Cc1ccccc1)N1C(=O)C2C3C=CC(C3)C2C1=O)N1CCCCCC1 (stereo unspecified) | -14.2 | 1 | 6.2 | 1.3 | -5.1 | -2.0
Nc1nonc1-c1nc2ccccc2n1Cc1ccc(Cl)cc1 | 29.5 | 1 | 4.4 | 7.5 | -2.4 | 21.8
CCOC(=O)N1CCN(S(=O)(=O)c2ccc(Br)s2)CC1 | -2.9 | 0.9 | -0.2 | -3.1 | -27.6 | 5.3
COc1ccc(CCNC(=O)Cn2c(-c3nonc3N)nc3ccccc32)cc1OC | 10.2 | 1 | -1.3 | 14.1 | -6.6 | 12.4
COc1cc(-n2nc(C)c3c2OC(N)=C(C#N)C3c2ccccc2)c(Cl)c(Br)c1O (stereo unspecified) | -2.5 | 0.8 | 16.0* | -3.6 | -2.8 | 7.9
O=C(NCc1ccco1)C(Cc1ccccc1)N1C(=O)C2C3C=CC(C3)C2C1=O (stereo unspecified) | 54.3* | 1 | -0.9 | 4.8 | 11.6 | 0.0
Cn1c(C(=O)NCCN2CCN(Cc3ccccc3)CC2)cc2c(=O)n(C)c3ccccc3c21 | 19.7 | 0.9 | -11.5 | 1.1 | 57.8* | -0.5
Nc1cc(OC(=O)c2cccs2)nn1S(=O)(=O)c1ccc(F)cc1 | -3.3 | 1 | 2.5 | 55.6* | -1.5 | 55.3*
COC(=O)CSc1nc(C)c(Oc2ccccc2)c(=O)[nH]1 | -0.1 | 0.9 | 0.2 | 0.1 | x | x
CCN1C(=S)SC(=O)C1=C1C=C(C)N(Cc2ccco2)C(C)=C1 | -3.7 | 0.9 | 18.9* | -3.0 | 2.7 | -2.7
CCC(C)[C@@H](NC(=O)OC(C)(C)C)c1nnc(S(=O)(=O)Cc2cccc(C)c2)o1 (stereo partly specified) | 76.0* | 1 | 3.2 | 33.7* | 2.7 | 22.8*
CN1CCN(S(=O)(=O)c2ccc(Br)s2)CC1 | 97.1* | 0.9 | -3.4 | 3.4 | 8.9 | 1.2
Cc1[nH]n2c(=O)cc(C(C)(C)C)nc2c1-c1ccccc1 | 26.1 | 2* | -43.8 | 1.1 | 4.8 | 1.8
CCOC(=O)Cn1c(-c2nonc2NC(=O)c2ccccc2F)nc2ccccc21 | -14.0 | 1 | x | 1.6 | -3.8 | -0.1
N#Cc1nc(N2CCOCC2)nc(N2CCOCC2)n1 | 67.2* | 0.9 | 1.4 | 9.2 | 31.9* | 8.2
CCOc1ccc(CCNC(=O)Cn2c(-c3nonc3N)nc3ccccc32)cc1OCC | 51.7* | 1 | 1.6 | 64.5* | 3.2 | 51.0*
Nc1nc2n(n1)C1(CCCCC1)C1=C(CCCC1)N2 | 3.7 | 1 | 0.4 | 39.1* | 12.5 | 68.9*
O=C(CSc1ncnc2c1oc1ccccc12)NCc1ccc(F)cc1 | 12.6 | 0.9 | -3.9 | 1.1 | 10.6 | -2.2
SMILES | CatL inh | TNAP act DEA | MMP-13 inhibitor | CatB block | CatS block | CatB mix inh
COc1ccc(OCc2nn3c(-c4ccco4)nnc3s2)cc1 | 10.3 | 0.8 | 5.4 | 2.7 | -6.7 | 0.5
CCOc1ccc(CCNC(=O)C2CCC(=O)N2C2CCCCC2)cc1OCC (stereo unspecified) | 0.6 | 1 | 3.6 | -0.2 | -3.9 | 3.5
CCCCOc1ccccc1NC(=O)Cn1c(-c2nonc2N)nc2ccccc21 | 60.0* | 0.9 | 6.6 | 53.7* | -6.6 | -3.2
Cc1cc(C)c2c(=O)n(CC(=O)NCCCN3CCN(c4ccccc4F)CC3)sc2n1 | 65.2* | 0.8 | 2.8 | 3.5 | 6.4 | 6.9
C=COCCn1c(-c2nonc2N)nc2ccccc21 | 85.5* | 0.9 | 7.8 | 14.9 | u | 55.1*
COc1ccc(OCc2nn3c(-c4cccc(OC)c4)nnc3s2)cc1 | -3.4 | 0.8 | 15.7* | -2.1 | 4.7 | -4.0
O=C(CC(c1ccccc1)c1ccco1)N1CCOCC1 (stereo unspecified) | 18.5 | 1 | 1.4 | 8.4 | 59.4* | 6.7
Cc1ccc(S(=O)(=O)NC(CC(=O)N2CCOCC2)c2ccco2)cc1 (stereo unspecified) | 12.1 | 0.9 | -9.9 | 0.5 | u | -0.9
O=C(Nc1cccc(OC(F)(F)F)c1)c1ccc(Br)o1 | -2.7 | 2.3* | 5.0 | 0.4 | -5.5 | -1.8
O=C(CN1CCOCC1)OCCCC1CCCCC1 | -6.5 | 0.9 | -1.7 | 0.3 | 6.5 | -2.4
COc1ccccc1-c1nnc(SCC(=O)NCc2c(C)c(Cl)cc(C(C)C)c2O)o1 | 10.9 | 0.9 | 5.6 | 3.6 | 4.0 | 0.2
COc1ccc(CSc2nc(C)cc(=O)[nH]2)cc1 | -10.1 | 0.9 | 24.9* | 4.5 | -3.1 | 6.4
COc1ccc(NC2=NCCC(=O)N2Cc2cccs2)cc1 | 0.4 | 0.9 | -2.4 | 0.2 | -2.9 | -2.2
CCc1nc2ccccc2n1Cc1ccc(OC)c(OC)c1 | x | 1 | 2.4 | 1.8 | 12.6 | 2.6
Nc1cc(OC(=O)c2cccs2)nn1S(=O)(=O)c1ccccc1 | 2.9 | 0.9 | 1.7 | 75.7* | -1.8 | 68.8*
COc1cccc(Cn2c(-c3nonc3N)nc3ccccc32)c1 | 50.2* | 0.9 | 0.0 | 39.1* | -0.7 | 15.5
Cc1nn(-c2ccccc2)c2c1C(c1ccncc1)C(C#N)=C(N)O2 (stereo unspecified) | 7.6 | 1 | 9.8 | -2.0 | 0.5 | -3.4
COc1ccccc1S(=O)(=O)Cc1ccc(C(=O)NCCN2CCCCCC2)o1 | 50.4* | 0.9 | 2.8 | 1.9 | -1.6 | 4.6
COc1cccc(C(=O)Oc2cc(N)n(S(=O)(=O)c3ccc(C)cc3)n2)c1OC | 16.4 | 0.9 | -0.6 | 12.6 | 11.6 | 8.6
COc1cccc(NC2=NCC(=O)N2Cc2cccs2)c1 | 73.4* | 1 | 6.4 | -2.0 | -0.7 | 3.9
O=C(CCn1c(=O)oc2ccccc21)NCc1cccs1 | x | x | 1.0 | x | x | x
COc1ccc(C(=O)c2no[n+]([O-])c2C(=O)c2ccc(OC)cc2)cc1 | 27.6 | 0.9 | 3.9 | 31.0* | 8.4 | 37.0*
COc1ccc(C(=O)CSc2nc(C)cc(=O)[nH]2)cc1 | 4.2 | 1 | -9.7 | 2.0 | -11.3 | 3.5
COC(=O)c1ccc(OCC(O)CN(CC(C)C)CC(C)C)cc1 (stereo unspecified) | -3.3 | 0.9 | 5.2 | 3.5 | -10.3 | 2.8
CC(C)C(NS(=O)(=O)c1cccs1)C(=O)NCc1ccc2c(c1)OCO2 (stereo unspecified) | x | 0.9 | 8.6 | -4.9 | 4.1 | 5.8
